Test results from PubChem BioAssay (NCI).
Compounds without any hit were thinned out: in the full panel of roughly 79,000, 15% have a hit. Active and inactive are the calls of the source. Rule as the data show it: active = growth inhibition above about 70%; inactive = the rest.

Tests used:
[1] = NCI Yeast Anticancer Drug Screen. Data for the mlh1 strain (AID 171);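 also: 0% = growth of vehicle-treated control cultures of the same strain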; details: S. cerevisiae mlh1 strain growth inhibition, active compounds read high
Procedure, shortened: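 Vehicle-normalised growth inhibition of a repair- or checkpoint-altered yeast strain following compound treatment.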

[2] = NCI Yeast Anticancer Drug Screen. Data for the sgs1 strain (AID 173);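 also: 0% = growth of vehicle-only control cultures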; details: S. cerevisiae sgs1 mutant, active compounds read high
Procedure, shortened: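 Screen format: yeast with repair or checkpoint alterations, compound exposure, growth read relative to vehicle.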

[3] = NCI Yeast Anticancer Drug Screen. Data for the mlh1 rad18 strain (AID 175); details: S. cerevisiae mlh1 rad18 strain growth inhibition, active compounds read high
Procedure, shortened: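 Vehicle-treated cultures served as the reference for growth inhibition in a yeast strain carrying DNA damage repair alterations exposed to each compound.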

[4] = NCI Yeast Anticancer Drug Screen. Data for the rad18 strain (AID 177); details: S. cerevisiae rad18 mutant growth inhibition, active compounds read high
Procedure, shortened: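 Test articles were incubated with altered yeast defective in DNA damage repair. Results are given as inhibition of growth versus vehicle.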

[5] = NCI Yeast Anticancer Drug Screen. Data for the rad52 strain (AID 147);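 also: 0% = growth of vehicle-treated control cultures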; details: S. cerevisiae rad52 mutant growth inhibition, active compounds read high
Procedure, shortened: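 Vehicle-treated cultures served as the reference for growth inhibition of compound-exposed yeast bearing a DNA repair mutation.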

[6] = NCI Yeast Anticancer Drug Screen. Data for the rad50EPP+ strain (AID 151);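 also: 0% = growth of vehicle-treated control cultures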; details: S. cerevisiae rad50 mutant strain, active compounds read high
Procedure, shortened: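 In this screen, rad50EPP+ yeast were exposed to compounds. Growth inhibition was scored against vehicle-treated controls.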

[7] = NCI Yeast Anticancer Drug Screen. Data for the mgt1 strain (AID 153); details: S. cerevisiae mgt1 mutant growth inhibition, active compounds read high
Procedure, shortened: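 mgt1 strain exposed; growth vs vehicle control recorded as inhibition.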

[8] = NCI Yeast Anticancer Drug Screen. Data for the rad50 strain (AID 155);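 also: 0% = growth of vehicle-only cultures of the same strain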; details: S. cerevisiae rad50 strain growth inhibition, active compounds read high
Procedure, shortened: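 Cells are treated with compound, grown, and their growth is then scored against vehicle-only cultures of the same repair-deficient yeast strain.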

[9] = NCI Yeast Anticancer Drug Screen. Data for the mec2-1 strain (AID 157); details: S. cerevisiae mec2-1 strain, active compounds read high
Procedure, shortened: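 Vehicle-treated cultures served as reference for growth inhibition of compound-exposed mec2-1 yeast.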

[10] = NCI Yeast Anticancer Drug Screen. Data for the rad14 strain (AID 159);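 also: 0% = growth of vehicle-treated control cultures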; details: S. cerevisiae rad14 strain growth inhibition, active compounds read high
Procedure, shortened: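 Readout: yeast growth inhibition, referenced to vehicle-only cultures. Strain bears a defined alteration in DNA damage repair.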

[11] = NCI Yeast Anticancer Drug Screen. Data for the sgs1 mgt1 strain (AID 161);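 also: 0% = growth of cultures given vehicle only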; details: S. cerevisiae sgs1 mgt1 strain, active compounds read high
Procedure, shortened: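 Mutant yeast exposed to compound; growth scored against vehicle-only wells.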

[12] = NCI Yeast Anticancer Drug Screen. Data for the CLN2oe strain (AID 163);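 also: 0% = growth of vehicle-only control cultures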; details: S. cerevisiae CLN2oe strain, active compounds read high
Procedure, shortened: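 Inhibition relative to vehicle-treated yeast is reported. Cells: strain with genetic alteration in cell-cycle control, grown with compound.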

[13] = NCI Yeast Anticancer Drug Screen. Data for the cln2 rad14 strain (AID 165);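 also: 0% = growth equal to vehicle treated cultures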; details: S. cerevisiae cln2 rad14 strain, active compounds read high
Procedure, shortened: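 Each compound was tested on cln2 rad14 yeast. Inhibition of growth was calculated against vehicle-exposed controls.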

[14] = NCI Yeast Anticancer Drug Screen. Data for the bub3 strain (AID 167); details: S. cerevisiae bub3 mutant strain, active compounds read high
Procedure, shortened: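 Part of a panel of yeast mutants defective in DNA damage repair or cell cycle regulation. Each strain is grown with compound, and inhibition is calculated relative to solvent-treated cultures.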

[15] = NCI Yeast Anticancer Drug Screen. Data for the wt2 strain (AID 169);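 also: 0% = growth of vehicle-treated yeast cultures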; details: S. cerevisiae wt2 strain growth inhibition, active compounds read high
Procedure, shortened: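 Inhibition of yeast growth was determined after compound treatment, normalised to controls receiving only vehicle.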

[16] = NCI Yeast Anticancer Drug Screen. Data for the wt1 strain (AID 149);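 also: 0% = growth of vehicle-treated wt1 cultures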; details: S. cerevisiae wt1 strain (SPY 50644) growth inhibition, active compounds read high
Procedure, shortened: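 The wt1 strain was treated with compounds, and growth was compared with vehicle-treated cultures to give inhibition.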

[17] = at 5.0 µM (retest, dose inferred, filed as 0.5)
[18] = at 50.0 µM (retest, dose inferred, filed as 5.0)

Measured: growth inhibition

c1ccc2c(c1)Oc1cccc3cccc-2c13
inactive: [1]; at 1.2 µM 7% | [1]; at 3.7 µM 15% | [1]; at 11.0 µM 14% | [1]; at 33.0 µM 31% | [1]; at 100.0 µM 52% | [2]; at 1.2 µM 11% | [2]; at 3.7 µM 13% | [2]; at 11.0 µM 13% | [2]; at 33.0 µM 39% | [2]; at 100.0 µM 60% | [3]; at 50.0 µM 42.7% | [4]; at 1.2 µM 22% | [4]; at 3.7 µM 26% | [4]; at 11.0 µM 25% | [4]; at 33.0 µM 56%
active: [3]; [17] 100% | [3]; [18] 99% | [4]; at 100.0 µM 71%

CN(Cc1cnc2nc(N)nc(N)c2n1)c1ccc(C(=O)N[C@@H](CCC(=O)O)C(=O)O)cc1
inactive: [5]; at 1.2 µM -2% | [5]; at 3.7 µM -1% | [5]; at 11.0 µM 8% | [5]; at 33.0 µM 41% | [6]; at 1.2 µM -2% | [6]; at 3.7 µM -4% | [6]; at 11.0 µM -5% | [6]; at 33.0 µM 1% | [6]; at 100.0 µM 21% | [7]; at 1.2 µM -1% | [7]; at 3.7 µM -3% | [7]; at 11.0 µM -4% | [7]; at 33.0 µM 1% | [7]; at 100.0 µM 28% | [8]; at 1.2 µM -2% | [8]; at 3.7 µM 1% | [8]; [17] -2% | [8]; at 11.0 µM 6% | [8]; at 33.0 µM 38% | [9]; at 1.2 µM 1% | [9]; at 3.7 µM 2% | [9]; [17] 14% | [9]; at 11.0 µM 17% | [10]; at 1.2 µM -1% | [10]; at 3.7 µM -5% | [10]; at 11.0 µM -7% | [10]; at 33.0 µM 14% | [11]; [17] -3% | [11]; [18] 64% | [12]; at 1.2 µM 0% | [12]; at 3.7 µM 0% | [12]; at 11.0 µM -7% | [12]; at 33.0 µM -16% | [12]; at 100.0 µM 20% | [13]; [17] -1% | [13]; [18] 22% | [13]; at 50.0 µM -6.4% | [14]; at 1.2 µM 2% | [14]; at 3.7 µM -1% | [14]; [17] -7% | [14]; at 11.0 µM -7% | [14]; at 33.0 µM -4% | [14]; [18] 63% | [14]; at 100.0 µM 40% | [15]; at 1.2 µM -3% | [15]; at 3.7 µM -4% | [15]; at 11.0 µM -4% | [15]; at 33.0 µM 12% | [15]; at 100.0 µM 47% | [1]; at 1.2 µM -1% | [1]; at 3.7 µM -4% | [1]; at 11.0 µM -5% | [1]; at 33.0 µM 7% | [1]; at 100.0 µM 35% | [2]; at 1.2 µM -2% | [2]; at 3.7 µM -3% | [2]; at 11.0 µM 3% | [2]; at 33.0 µM 27% | [2]; at 100.0 µM 63% | [3]; [17] -2% | [3]; [18] 58% | [4]; at 1.2 µM -2% | [4]; at 3.7 µM 0% | [4]; at 11.0 µM 4% | [4]; at 33.0 µM 30%
active: [5]; at 100.0 µM 85% | [8]; [18] 82% | [8]; at 50.0 µM 88.6% | [8]; at 100.0 µM 85% | [9]; at 33.0 µM 88% | [9]; [18] 94% | [9]; at 50.0 µM 97.9% | [9]; at 100.0 µM 96% | [10]; at 100.0 µM 72% | [11]; at 50.0 µM 82.5% | [14]; at 50.0 µM 90.5% | [3]; at 50.0 µM 87.8% | [4]; at 100.0 µM 80%

COc1cc(C2SCC(=O)N2c2ccc(-c3ccc(-n4c(-c5ccccc5)nc5ccccc5c4=O)cc3)cc2)cc(OC)c1OC (centres undefined)
inactive: [5]; at 1.2 µM -3% | [5]; at 3.7 µM -1% | [5]; at 11.0 µM 1% | [5]; at 33.0 µM 1% | [5]; at 100.0 µM -5% | [16]; at 1.2 µM 0% | [16]; at 3.7 µM 0% | [16]; at 11.0 µM 0% | [16]; at 33.0 µM -2% | [16]; at 100.0 µM -8% | [7]; at 1.2 µM -1% | [7]; at 3.7 µM 0% | [7]; at 11.0 µM -2% | [7]; at 33.0 µM -3% | [7]; at 100.0 µM -7% | [8]; at 1.2 µM -2% | [8]; at 3.7 µM 2% | [8]; [17] -1% | [8]; at 11.0 µM 1% | [8]; at 33.0 µM 3% | [8]; [18] 13% | [8]; at 50.0 µM 25.9% | [8]; at 100.0 µM 1% | [9]; at 1.2 µM 0% | [9]; at 3.7 µM 0% | [9]; [17] 2% | [9]; at 11.0 µM 2% | [9]; at 33.0 µM 4% | [9]; [18] 3% | [9]; at 50.0 µM 19.6% | [9]; at 100.0 µM -2% | [10]; at 1.2 µM 0% | [10]; at 3.7 µM 0% | [10]; at 11.0 µM 4% | [10]; at 33.0 µM 6% | [10]; at 100.0 µM 4% | [11]; [17] 8% | [11]; [18] 7% | [11]; at 50.0 µM 21.6% | [12]; at 1.2 µM 5% | [12]; at 3.7 µM 7% | [12]; at 11.0 µM 9% | [12]; at 33.0 µM 10% | [12]; at 100.0 µM -2% | [13]; [17] 32% | [13]; [18] 13% | [13]; at 50.0 µM 52.4% | [14]; at 1.2 µM -1% | [14]; at 3.7 µM 4% | [14]; [17] 6% | [14]; at 11.0 µM 17% | [14]; at 33.0 µM 27% | [14]; at 100.0 µM 41% | [15]; at 1.2 µM -1% | [15]; at 3.7 µM -2% | [15]; at 11.0 µM -2% | [15]; at 33.0 µM -3% | [15]; at 100.0 µM -8% | [1]; at 1.2 µM -1% | [1]; at 3.7 µM 0% | [1]; at 11.0 µM 1% | [1]; at 33.0 µM -1% | [1]; at 100.0 µM -3% | [3]; [17] 6% | [3]; [18] 37% | [3]; at 50.0 µM 19.4% | [4]; at 1.2 µM -3% | [4]; at 3.7 µM 0% | [4]; at 11.0 µM 0% | [4]; at 33.0 µM 3% | [4]; at 100.0 µM 1%
active: [14]; [18] 73% | [14]; at 50.0 µM 71.7%
